Measured values reported in PubChem BioAssay (NCI).
The panel holds about 83,000 compounds, 20% with a hit somewhere; the sample as a whole holds those more often.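 Growth was measured after 48 h exposure to one concentration of compound in 96-well plates. Values under 10 count as active.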 A number with no mark means an inactive call. Calls of active or inactive are those of the source.

Legend:
Test in all cases: NCI-60 one-dose screen, 48 h (100 = growth as untreated, 0 = no growth, -100 = all killed)
[1] = tested on: SK-MEL-2 melanoma; conditions: 10 µM unless noted
[2] = tested on: EKVX NSCLC; conditions: 10 µM unless noted
[3] = tested on: SN12C renal; conditions: 10 µM unless noted
[4] = tested on: UO-31 renal; conditions: 10 µM unless noted
[5] = tested on: TK-10 renal; conditions: 10 µM unless noted
[6] = tested on: ACHN renal; conditions: 10 µM unless noted
[7] = tested on: CAKI-1 renal; conditions: 10 µM
[8] = tested on: A498 renal; conditions: 10 µM unless noted
[9] = tested on: CCRF-CEM leukemia; conditions: 10 µM unless noted
[10] = tested on: MOLT-4 leukemia; conditions: 10 µM unless noted
[11] = tested on: SR leukemia; conditions: 10 µM unless noted
[12] = tested on: RPMI-8226 leukemia; conditions: 10 µM unless noted
[13] = tested on: OVCAR-8 ovarian; conditions: 10 µM unless noted
[14] = tested on: OVCAR-4 ovarian; conditions: 10 µM unless noted
[15] = tested on: SK-OV-3 ovarian; conditions: 10 µM unless noted
[16] = tested on: IGROV1 ovarian; conditions: 10 µM unless noted
[17] = tested on: OVCAR-3 ovarian; conditions: 10 µM unless noted
[18] = tested on: HS 578T breast; conditions: 10 µM unless noted
[19] = tested on: OVCAR-5 ovarian; conditions: 10 µM unless noted
[20] = tested on: NCI/ADR-RES ovarian; conditions: 10 µM unless noted

SMILES	growth [1]	growth [2]	growth [3]	growth [4]	growth [5]	growth [6]	growth [7]	growth [8]	growth [9]	growth [10]	growth [11]	growth [12]	growth [13]	growth [14]	growth [15]	growth [16]	growth [17]	growth [18]	growth [19]	growth [20]
COc1ccc(N)cc1C(=O)Nc1cccc(-c2cc(=O)c3c(OC)c(OC)c(OC)cc3o2)c1	89.1%	84.8%	49.7%	29.4%	81.5%	52.3%	43.1%	63.1%	34%	48.2%	40.9%	35.4%	56.4%	81.5%	119%	51.3%	65.5%	58.3%		
O=C(C[n+]1ccnc2ccccc21)c1ccc(O)c(O)c1	77.7%	94.2%	59.5%	40.3%	43.1%	17.8%	69.8%	87.7%	4.57% (active)	11.6%	7.3% (active)		48.4%	46.6%	112%	51.4%	21.7%	94.4%	70.5%	57.2%
CN(c1ccc(Cl)cc1)S(=O)(=O)c1ccc(-c2cnc(C3CC3)o2)cc1	63.7%	47%	29.8%	47.3%	75.8%	33.6%	5.6% (active)	12.8%	17.1%	16.8%	8.67% (active)		30.7%	54.7%	84.1%	28.8%	9.18% (active)	49.3%	38.3%	
Cc1ccc(NC(=O)c2ccc(CN3CCN(C)CC3)c(C(F)(F)F)c2)cc1Oc1ccc(-c2[nH]nc3ncnc(N)c23)cc1	84.1%	109%	80.7%	83%	119%	83%	92.1%	113%	8.05% (active)	43%	2.87% (active)		94.5%	90.7%	97%	82.7%	113%	72.8%	95.3%	
O=S(=O)(NCCCNc1nccc(-n2cnc3ccccc32)n1)c1ccc(F)cc1	85.8%	61.2%	89%	59.3%	91.9%	81.1%	71%	70.6%	49.1%	33.2%	36.8%		62.5%	44.2%	85.1%	91.8%	86.7%	82.4%	98.6%	
O=C(Nc1cccc(-c2nc(-c3ccc(NC(=O)c4cccnc4)cc3Cl)no2)c1)Nc1ccc(NC(=O)C2CC2)c(C(F)(F)F)c1	-55% (active)	-28% (active)	-60.8% (active)	17.8%	-20.4% (active)	9.95% (active)	-72.7% (active)	-69.6% (active)	-16.3% (active)	-39.7% (active)	-14.4% (active)		-16.8% (active)	-74.1% (active)	-48.3% (active)	-55.4% (active)	-74.7% (active)	-31% (active)	-65.6% (active)	
C#C[C@]1(O)CC[C@H]2[C@@H]3CC=C4c5sc(Nc6ccncc6)nc5CC[C@]4(C)[C@H]3CC[C@@]21C	-15% (active)	-13.7% (active)	44.1%	-61.8% (active)	12%	18.8%	-19.4% (active)	-52.2% (active)	4.46% (active)	-18.3% (active)	4.33% (active)		51.4%	59.8%	-38.1% (active)	24.4%		-33.6% (active)	38.6%	33.1%
CC(=O)Nc1nc2c(s1)C1=CC[C@H]3[C@@H]4CC[C@H](C(C)=O)[C@@]4(C)CC[C@@H]3[C@@]1(C)CC2	56.2%	68.7%	86.4%	65.4%	124%	77.6%	80.3%	74.5%	49%	1.44% (active)	59.4%		78.6%	80.5%		99.1%	74.8%	33.8%	80.6%	81.6%
O=C(CSc1ccc(-c2nc3ccccc3[nH]2)cn1)N1CCN(c2ccccc2F)CC1	88.4%	53.6%	90.4%	70.9%	86.5%	93.2%	49.1%	77%	28.2%	14.6%	52.5%		37.4%	24.2%	95.4%	80.7%	50.7%	89.4%		29%
O=S(=O)(Nc1ccc(-c2nc(-c3cccc(O)c3)c(-c3ccnc(Br)c3)[nH]2)cc1)c1ccccc1	23.5%	53.3%	44.3%	24.7%	55.7%	28.4%	25.6%	49.4%	-2.56% (active)	-20.9% (active)	-9.8% (active)		9.98% (active)	9.17% (active)	54.7%	42.1%	32.1%	-0.856% (active)	64.6%	61.1%
COC(=O)[C@@]1(C)CC[C@]2(C)CC[C@]3(C)C(=CC(=O)[C@@H]4[C@@]5(C)Cc6c(n(CC#CCN7CCN(C)CC7)c7ccccc67)C(C)(C)[C@@H]5CC[C@]43C)[C@@H]2C1	101%	92.4%	73.5%	65.7%	119%	89.4%	64.7%	112%	48%	16.9%		69.5%	93.8%	89.7%	122%	89%		88.1%	86.7%	86.5%
Nc1nc(N)c2c(n1)NC(c1ccc(Cl)cc1)CC(c1ccc(Nc3nc(NCCO)nc(Nc4ccc(Cl)cc4)n3)cc1)=N2 (stereo unspecified)	54.2%	76.1%	56.6%	39.7%	72.9%	57.5%	49.5%	82.1%	4.85% (active)	3.59% (active)		-32.5% (active)	17.6%	34.6%	100%	37%		55.7%	84.8%	56.5%
COc1ccc(-c2nc(SCCC(C)C)nc(N/N=C\c3ccc(O)cc3)c2C#N)cc1	104%	93.1%	67.6%	76.8%	157%	60.9%	78%	92.5%	54.7%	64.5%	25.5%		47.6%	74.9%	109%	68.5%		67%	101%	55.1%
N#C/C(=C\c1ccc2ccccc2c1)C(=O)Nc1sc2c(c1C#N)CCC2	100%	94.8%	95.5%	78.2%	108%	104%	88.2%	93.9%	103%	101%	90.9%		100%	105%	99.8%	107%		104%	111%	103%
O=S(=O)(Nc1ccc2c(c1)OC(F)(F)O2)c1ccc(-c2cnc(C3CC3)o2)cc1	41.3%	58%	52.8%	56.7%	84.3%	57.1%	17.5%	23.2%	24.1%	30.3%	27.8%		56.3%	59.4%		42.8%	20.3%	40.6%	73.2%	24.7%
Cc1ccc(S(=O)(=O)N/N=C/c2cn(-c3ccc(F)cc3)nc2-c2ccc(S(C)(=O)=O)cc2)cc1	102%	96.6%	99.8%	89.8%	103%	102%	98%	87.5%	103%	106%	107%		102%	101%	105%	99.7%	109%	107%	105%	106%
